Source: PubChem BioAssay
The source made the active and inactive calls.

Assays:
[1] = binders of probe aFSTL3 on microarray, primary screen, stem cell growth factor project, biochemical, small-molecule microarray, fluorescence 635/667 (AID 1064); details: higher = more signal;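 note: measures binding of the biotinylated anti-FSTL3 antibody to printed compounds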
[2] = binders from COS7 lysate, DM2A8 probe, primary screen, torsin A project, cell lysate, small-molecule microarray, fluorescence 635/667 (AID 1065); details: higher = more signal, COS7 lysate expressing mutant human TOR1A
[3] = binders of probe aFGF2 on microarray, primary screen, stem cell growth factor project, biochemical, small-molecule microarray, fluorescence 635/667 (AID 1067); details: higher = more signal;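 note: measures binding of biotinylated aFGF2 protein to printed compounds on slides; z-score merges feature fluorescence and signal-to-noise across triplicate slides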
[4] = binders of probe aFGF10 on microarray, primary screen, stem cell growth factor project, biochemical, small-molecule microarray, fluorescence 635/667 (AID 1071); details: higher = more signal;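 note: score merges 667 nm spot intensity and signal to noise from triplicate slides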
[5] = target: Neurogenic locus notch homolog protein 2 (Homo sapiens) (UniProt Q04721); experiment: Notch2 binders on small-molecule microarrays, primary screen, biochemical, small-molecule microarray, 635 nm fluorescence, stem cell growth factors (AID 1073); details: Notch2 binding, higher = more signal
Chain of Neurogenic locus notch homolog protein 2 (Homo sapiens) (Q04721 whole entry, looked up, canonical isoform): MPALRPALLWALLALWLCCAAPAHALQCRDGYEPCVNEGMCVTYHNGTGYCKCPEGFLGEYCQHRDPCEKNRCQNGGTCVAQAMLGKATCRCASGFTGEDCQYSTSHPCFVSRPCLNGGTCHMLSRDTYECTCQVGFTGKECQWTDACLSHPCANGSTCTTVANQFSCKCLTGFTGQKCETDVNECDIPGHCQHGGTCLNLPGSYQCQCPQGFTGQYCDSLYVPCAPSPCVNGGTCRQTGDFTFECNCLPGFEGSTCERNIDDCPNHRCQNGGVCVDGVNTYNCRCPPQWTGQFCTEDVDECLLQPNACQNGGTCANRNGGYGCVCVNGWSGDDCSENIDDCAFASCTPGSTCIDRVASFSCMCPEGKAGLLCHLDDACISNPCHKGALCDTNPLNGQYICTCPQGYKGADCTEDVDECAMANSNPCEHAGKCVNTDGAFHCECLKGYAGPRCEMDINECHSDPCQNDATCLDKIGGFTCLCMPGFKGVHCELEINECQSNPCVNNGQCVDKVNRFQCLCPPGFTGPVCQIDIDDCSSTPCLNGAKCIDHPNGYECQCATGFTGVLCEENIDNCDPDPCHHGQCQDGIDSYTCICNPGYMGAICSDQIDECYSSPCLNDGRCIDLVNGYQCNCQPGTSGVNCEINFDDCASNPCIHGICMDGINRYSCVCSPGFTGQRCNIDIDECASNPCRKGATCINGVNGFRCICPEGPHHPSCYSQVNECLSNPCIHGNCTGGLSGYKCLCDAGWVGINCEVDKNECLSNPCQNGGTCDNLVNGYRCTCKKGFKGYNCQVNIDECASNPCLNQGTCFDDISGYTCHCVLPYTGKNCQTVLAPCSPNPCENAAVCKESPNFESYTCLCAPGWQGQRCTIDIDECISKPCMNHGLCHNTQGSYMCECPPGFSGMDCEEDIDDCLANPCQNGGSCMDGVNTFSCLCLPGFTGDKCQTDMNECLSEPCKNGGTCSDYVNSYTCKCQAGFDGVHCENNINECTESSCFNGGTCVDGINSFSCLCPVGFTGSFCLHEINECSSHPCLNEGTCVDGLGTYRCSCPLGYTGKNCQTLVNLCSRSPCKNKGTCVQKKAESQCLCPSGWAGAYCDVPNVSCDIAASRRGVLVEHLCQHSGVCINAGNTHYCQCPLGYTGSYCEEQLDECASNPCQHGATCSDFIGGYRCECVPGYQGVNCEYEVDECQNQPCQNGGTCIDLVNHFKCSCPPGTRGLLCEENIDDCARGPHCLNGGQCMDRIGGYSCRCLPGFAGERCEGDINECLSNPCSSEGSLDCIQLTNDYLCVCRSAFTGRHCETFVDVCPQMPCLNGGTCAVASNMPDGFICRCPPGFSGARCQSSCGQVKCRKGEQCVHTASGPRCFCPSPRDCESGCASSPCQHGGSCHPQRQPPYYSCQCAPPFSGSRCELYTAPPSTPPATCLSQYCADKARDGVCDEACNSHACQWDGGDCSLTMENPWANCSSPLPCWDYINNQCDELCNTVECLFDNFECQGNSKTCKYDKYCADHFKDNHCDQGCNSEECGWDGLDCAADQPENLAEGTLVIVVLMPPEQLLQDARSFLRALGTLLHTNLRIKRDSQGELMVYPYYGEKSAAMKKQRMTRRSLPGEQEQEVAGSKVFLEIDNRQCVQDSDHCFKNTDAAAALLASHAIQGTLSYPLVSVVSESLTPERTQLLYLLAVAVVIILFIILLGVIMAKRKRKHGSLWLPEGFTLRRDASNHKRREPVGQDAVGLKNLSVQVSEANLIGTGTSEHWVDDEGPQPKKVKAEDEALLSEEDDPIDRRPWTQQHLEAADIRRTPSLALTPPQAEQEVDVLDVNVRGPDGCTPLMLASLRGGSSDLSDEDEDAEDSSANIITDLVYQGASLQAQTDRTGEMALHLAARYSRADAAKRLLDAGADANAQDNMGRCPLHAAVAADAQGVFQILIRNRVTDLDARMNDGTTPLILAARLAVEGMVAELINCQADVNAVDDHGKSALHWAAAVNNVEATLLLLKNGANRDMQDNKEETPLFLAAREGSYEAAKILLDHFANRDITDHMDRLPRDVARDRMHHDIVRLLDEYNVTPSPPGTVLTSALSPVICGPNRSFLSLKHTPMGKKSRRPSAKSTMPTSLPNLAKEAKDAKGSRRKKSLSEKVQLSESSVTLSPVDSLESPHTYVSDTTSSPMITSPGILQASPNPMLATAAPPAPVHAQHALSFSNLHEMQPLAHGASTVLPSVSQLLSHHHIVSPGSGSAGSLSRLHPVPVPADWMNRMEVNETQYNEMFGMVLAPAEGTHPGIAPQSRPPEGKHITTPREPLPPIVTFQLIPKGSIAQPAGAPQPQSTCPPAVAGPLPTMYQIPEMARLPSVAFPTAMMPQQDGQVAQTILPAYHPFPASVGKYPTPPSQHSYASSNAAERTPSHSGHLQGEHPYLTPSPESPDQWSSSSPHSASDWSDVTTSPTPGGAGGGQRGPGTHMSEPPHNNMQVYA

[6] = target: Pro-neuregulin-1, membrane-bound isoform (Homo sapiens) (UniProt Q02297); experiment: NRG1 binders on small-molecule microarrays, primary screen, psychiatric disease protein project, biochemical, small-molecule microarray, fluorescence 635/667 (AID 1075); details: NRG1 binding, 635 nm fluorescence, higher = more signal;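 note: score combines 667 nm spot fluorescence with signal to noise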
Chain of Pro-neuregulin-1, membrane-bound isoform (Homo sapiens) (Q02297 whole entry, looked up, the tested form may be a part, canonical isoform): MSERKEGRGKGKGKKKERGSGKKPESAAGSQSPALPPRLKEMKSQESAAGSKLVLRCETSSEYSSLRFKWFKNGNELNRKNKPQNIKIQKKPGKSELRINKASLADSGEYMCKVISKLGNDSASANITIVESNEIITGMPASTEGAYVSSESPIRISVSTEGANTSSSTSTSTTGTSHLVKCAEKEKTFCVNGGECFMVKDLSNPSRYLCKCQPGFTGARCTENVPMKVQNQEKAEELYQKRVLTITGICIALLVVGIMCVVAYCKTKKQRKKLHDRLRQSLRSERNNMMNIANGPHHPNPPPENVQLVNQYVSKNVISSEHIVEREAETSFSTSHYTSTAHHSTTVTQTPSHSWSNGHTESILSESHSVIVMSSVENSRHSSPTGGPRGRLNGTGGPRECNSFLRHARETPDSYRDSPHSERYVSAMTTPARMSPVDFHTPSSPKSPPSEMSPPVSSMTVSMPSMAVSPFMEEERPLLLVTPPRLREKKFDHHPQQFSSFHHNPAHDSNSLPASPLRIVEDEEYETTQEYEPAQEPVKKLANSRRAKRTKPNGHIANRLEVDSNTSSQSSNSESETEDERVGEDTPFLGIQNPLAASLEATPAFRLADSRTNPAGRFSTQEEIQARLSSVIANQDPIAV

[7] = tested on: Neuregulin-1 EGF-like domain; experiment: binders of neuregulin-1 EGF-like domain, primary screen, biochemical, small-molecule microarray, 635 nm fluorescence (AID 1081); details: small-molecule microarray binding, higher = more signal;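 note: binding of the protein to compounds printed on small-molecule microarray slides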
[8] = FRG1 promoter luciferase signal modulators, primary screen, FRG1 inhibition for FSHD, cell-based, C2C12 myotubes, firefly/Renilla luciferase, luminescence (AID 1084); details: higher = more signal, called active from +8 up or from −8 down
[9] = binders of probe aFST on microarray, primary screen, stem cell growth factor project, biochemical, small-molecule microarray, fluorescence 635/667 (AID 1086); details: higher = more signal;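 note: score merges 667 nm fluorescence with signal-to-noise of each printed compound spot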
[10] = binders of probe aHhip on microarray, primary screen, stem cell growth factor project, biochemical, small-molecule microarray, fluorescence 635/667 (AID 1087); details: higher = more signal;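 note: score merges spot fluorescence at 667nm with spot signal to noise ratio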

Row | SMILES | composite z-score [1] | composite z-score [2] | composite z-score [3] | composite z-score [4] | composite z-score [5] | composite z-score [6] | composite z-score [7] | z-score [8] | composite z-score [9] | composite z-score [10]
1 | CCCCC(O)C1C=CC2C(=O)N(c3ccccc3)C(=O)C2N1Nc1ccccc1 (stereo not given) | 0.436 | -0.572 | -0.0414 | 0.43 | 1.2 | 1.62 | 1.12 | 0.0165 (inactive) | 0.545 | -0.137
2 | [N-]=[N+]=Nc1ccccc1[C@@H]1OC(c2ccc(OCCCO)cc2)=N[C@]1(CCS(=O)(=O)c1ccccc1)C(=O)NCC(O)CO (stereo not given in full) | 0.158 | 0.372 | -0.0125 | 0.0835 | 0.209 | 1.05 | 1.21 | -0.463 (inactive) | 0.283 | 0.0401
3 | CC(C)NC(=O)[C@@]1(C)c2ccccc2C(=O)N(Cc2ccccc2)[C@H]1c1ccc(CO)cc1 | 0.267 | 0.824 | -0.169 | -0.548 | -1.12 | 1 | 0.814 | -2.47 (inactive) | -0.875 | -0.291
4 | CC(C)=CCCC(C)=CC(O)C1C=CC2C(=O)NC(=O)C2N1Nc1ccc(Cl)cc1Cl (stereo not given) | 0.235 | 0.401 | 0.234 | 0.214 | 0.933 | 1.86 | 0.915 | 1.89 (inactive) | 0.901 | 0.0373
5 | COC(=O)[C@@]1(Cc2ccc(F)cc2)[C@H]2c3cc(C(=O)N(C)C)n(CCc4ccc(O)c(O)c4)c3C[C@H]2CN1C(=O)c1ccccc1 | -0.0383 | -0.134 | 0.187 | 0.876 | 1.68 | 0.562 | 1 | 0.115 (inactive) | 0.662 | -0.374
6 | C=C(CCCC)/C(=C/C[C@H](OC(=O)c1ccncc1)c1cccc(OCCO)c1)c1cnc2ccccc2c1 | -0.279 | 0.824 | 0.0437 | 0.595 | 0.974 | 1.56 | 1.04 | 0.996 (inactive) | 0.346 | -0.0491
7 | C=CCOC(=O)[C@H]1[C@@H]2C(=O)O[C@@H](c3ccccc3)[C@@H](c3ccccc3)N2[C@@H](c2ccc(OCCOC(=O)[C@@H]3C[C@@H]4C(=O)N[C@@H](CCCC[N+](C)(C)C)C(=O)N4[C@@H]3c3ccc(O)cc3)cc2)[C@]12C(=O)Nc1ccc(I)cc12 | -0.291 | 0.857 | 0.0559 | 0.719 | 1.24 | 1.44 | 1.11 | 0.687 (inactive) | 0.365 | -0.0088
8 | O=C(O)[C@H](Cc1ccccc1)n1cc(C2(O)CCCCC2)nn1 | -0.44 | 0.444 | -0.103 | 0.262 | -0.0666 | 0.0741 | 0.993 | 1.64 (inactive) | 0.163 | -0.0645
9 | CC(C)c1nc2cc(Br)ccc2c(=O)o1 | -0.404 | 0.109 | 0.0013 | 0.58 | 1.39 | 1.21 | 0.565 | 0.604 (inactive) | 0.689 | -0.146
10 | C=CCC(OC(C)=O)[C@@H]1[C@@H](N(Cc2cccc3ccccc23)C(=O)Cc2ccc(OC)cc2)c2cc(OCCCO)ccc2N1C(=O)Cc1ccc2ccccc2c1 (stereo not given in full) | -0.289 | -0.176 | -0.14 | 0.184 | -0.529 | 0.906 | -0.29 | -1.77 (inactive) | 0.165 | -0.364
11 | C=C(COC)C(=O)CC[C@H](OC(=O)c1cccnc1)c1ccc(OCCO)cc1 | -0.21 | 0.43 | -0.133 | 1.2 | 0.144 | 0.865 | 1.29 | -0.742 (inactive) | 0.21 | -0.0618
12 | COC(=O)[C@@]1(Cc2ccc(OC)cc2)[C@H]2c3cc(C(=O)N4CCCC4)n(CCn4cc([N+](=O)[O-])nc4C)c3C[C@H]2CN1C(=O)c1ccccc1 | 2.45 | 2 | 0.861 | 1.25 | 1.5 | 1.58 | 1.31 | 2.02 (inactive) | 2.71 | 3.56
13 | CC(C)C(O)C1C=CC2C(=O)NC(=O)C2N1Nc1ccccn1 (stereo not given) | 0.359 | -0.103 | -0.0502 | 0.138 | 0.926 | 0.306 | 1.1 | 0.944 (inactive) | 0.547 | 0.151
14 | NCCCCCCNC(=O)[C@@H]1C[C@@H]2C(=O)N3CCC[C@H]3C(=O)N2[C@@H]1c1cccc(OCCO)c1 | 1.14 | 0.957 | -0.0347 | 0.361 | 0.0828 | 1.58 | 1.36 | 1.52 (inactive) | 0.492 | 0.249
15 | C=C1C(=O)C=C2CN(C(=O)c3ccccc3)[C@@](Cc3ccc(OC)cc3)(C(=O)OC)[C@@H]12 | 0.53 | 0.442 | 0.369 | 1.01 | 1.72 | 2.09 | 1.29 | 2.08 (inactive) | 0.924 | 0.212
16 | COCCOC(=O)N1C(=O)[C@@]2(c3cc(C#CCC(C(=O)OC)C(=O)OC)ccc31)[C@H](C(=O)Nc1nc3ccccc3s1)[C@H]1C(=O)O[C@H](c3ccccc3)[C@H](c3ccccc3)N1[C@@H]2c1ccc(O)cc1 | -0.566 | 0.304 | 0.412 | 0.742 | 1.45 | 0.158 | 1.3 | 0.203 (inactive) | 0.805 | 0.314

Row | SMILES | composite z-score [1] | composite z-score [2] | composite z-score [3] | composite z-score [4] | composite z-score [5] | composite z-score [6] | composite z-score [7] | z-score [8] | composite z-score [9] | composite z-score [10]
17 | C=CCNC(=O)[C@H]1[C@@H]2C(=O)O[C@@H](c3ccccc3)[C@@H](c3ccccc3)N2[C@@H](c2ccc(OCCO)cc2)[C@]12C(=O)Nc1ccc(C#CC3(O)CCCCCC3)cc12 | 0.604 | 0.648 | -0.0065 | 1.1 | 1.54 | 1.43 | 1.1 | -0.486 (inactive) | 0.229 | 0.306
18 | COc1cc(CO)cc(I)c1O[C@H]1C=C(C(=O)NCCO)C[C@@H]2O[C@H]12 | 0.167 | 0.622 | -0.111 | 0.251 | 0.864 | 0.366 | 1.46 | -1.44 (inactive) | 0.164 | -0.199
19 | COCCOC(=O)N1C(=O)[C@@]2(c3cc(C#CCC(C(=O)OC)C(=O)OC)ccc31)[C@H](C(=O)Nc1nc3ccccc3s1)[C@H]1C(=O)O[C@H](c3ccccc3)[C@H](c3ccccc3)N1[C@@H]2c1ccc(OCCO)cc1 | 0.357 | 0.773 | 0.224 | 0.81 | 1.22 | 0.166 | 1.23 | 4.17 (inactive) | 0.853 | -0.0699
20 | CC(C)N1C(=O)C[C@@](C(=O)NCCN2CCOCC2)(c2ccc([N+](=O)[O-])cc2)[C@H]1c1ccc(CO)cc1 | 0.489 | -0.32 | -0.21 | -0.692 | -0.575 | 0.543 | 0.851 | 1.08 (inactive) | -1.1 | -0.0708
21 | COc1ccc([Si](C)(C)[C@@H]2[C@@H](CC(=O)N3CCC[C@H]3CO)O[C@]3(C(=O)N(Cc4cccc(N5CCCCC5=O)c4)c4ccccc43)[C@H]2C)cc1 | -0.398 | 0.887 | -0.116 | 0.411 | 0.0236 | 1.07 | 1.07 | -0.0792 (inactive) | -0.015 | -0.0296
22 | NC(=O)NCC#Cc1ccc2c(c1)[C@]1(C(=O)N2)[C@H](c2ccc(OCCO)cc2)N2[C@H](c3ccccc3)[C@H](c3ccccc3)OC(=O)[C@H]2[C@@H]1C(=O)NC[C@H](O)c1ccccc1 | -0.142 | -0.329 | -0.0586 | 0.029 | 0.322 | 0.577 | -0.164 | -0.0847 (inactive) | 0.103 | -0.134
23 | COC(=O)C(CC#Cc1ccc2c(c1)[C@]1(C(=O)N2)[C@H](c2ccc(OCCO)cc2)N2[C@H](c3ccccc3)[C@H](c3ccccc3)OC(=O)[C@H]2[C@@H]1C(=O)N1CCCCCCC1)C(=O)OC | 3.41 | 1.91 | 0.826 | 1.21 | 1.14 | 1.93 | 1.27 | -0.378 (inactive) | 3.21 | 1.45
24 | CC(C)NC(=O)[C@@]1(c2ccc([N+](=O)[O-])cc2)CC(=O)N(CC23CC4CC(CC(C4)C2)C3)[C@@H]1c1ccc(CO)cc1 | 1.43 | 0.522 | 0.516 | 1.02 | 1.42 | 1.9 | 1.18 | -3.57 (inactive) | 1.86 | 1.11
25 | O=C1OCCC=C[C@H]2OC34C=CCN(c5ccc6ccccc6c5)C(=O)[C@H]3N(CCO)C(=O)[C@@H]4C12 (stereo not given in full) | -0.562 | -0.171 | -0.119 | -0.175 | -0.397 | -0.863 | 0.464 | 0.149 (inactive) | -0.847 | -0.672
26 | CO[C@H]1O[C@H](CO)[C@@H](OC(=O)Nc2ccccc2)[C@H](OC(=O)Nc2ccccc2)[C@H]1OC(=O)Nc1ccccc1 | -0.114 | 0.0396 | 0.118 | 1.17 | 0.971 | 0.888 | 1.34 | 0.921 (inactive) | 0.0643 | -0.0296
27 | CC(C)(C)N1CC=CC23O[C@@H]4/C=C\CCCOC(=O)C4[C@H]2C(=O)N(CCCCCO)[C@@H]3C1=O (stereo not given in full) | 1.26 | -0.406 | -0.227 | -0.668 | -0.545 | -0.229 | -0.448 | -0.106 (inactive) | -1.09 | 0.176
28 | CC(C)(C)OC(=O)CC[C@@]1(C(=O)NCCN2CCOCC2)N=C(c2ccc(OCCCO)cc2)O[C@@H]1c1ccccc1CN=[N+]=[N-] | 0.202 | 0.213 | 0.0154 | 0.167 | 0.422 | 1.54 | 0.914 | 5.92 (inactive) | 0.157 | 0.0106
29 | COc1ccc([Si](C)(C)[C@H]2[C@H](CC(=O)N3Cc4ccccc4C[C@H]3CO)O[C@@]3(C(=O)N(C)c4ccccc43)[C@@H]2C)cc1 | 0.271 | 1.09 | -0.081 | 0.583 | 0.647 | 1.65 | 1.36 | -3.34 (inactive) | 0.596 | 0.315
30 | CCCc1cc2c(n1CCc1ccc(Cl)cc1)C(C)C1CN(C(=O)c3ccccc3)C(C)(C(=O)OC)C21 (stereo not given) | 1.44 | 0.721 | 0.384 | 0.204 | 1.73 | 1.78 | 0.937 | 1.91 (inactive) | 1.1 | 2.27
31 | COc1ccc([Si](C)(C)[C@@H]2[C@@H](CC(=O)N3Cc4ccccc4C[C@H]3CO)O[C@]3(C(=O)N(Cc4ccc(N5CCOC5=O)cc4)c4ccccc43)[C@H]2C)cc1 | -0.169 | 0.669 | -0.178 | 0.284 | 0.405 | 1 | 1.09 | -2.85 (inactive) | 0.27 | 0.0274
32 | CC(C)(C)N1CC=CC23O[C@@H]4C=CCOC(=O)[C@@H]4[C@H]2C(=O)N(CCO)[C@@H]3C1=O (stereo not given in full) | 0.56 | -0.483 | -0.206 | -0.437 | -0.638 | 1.87 | 1.66 | 0.639 (inactive) | -0.633 | -0.274
